# High-throughput results deposited in PubChem BioAssay by Sanford-Burnham Center for Chemical Genomics.
# PABP1 MLLE inh: inhibitors of microRNA-mediated deadenylation, human PABP1 MLLE binding; AID 588489; actives 0.36% (n = 360,000); inhibition, % at 20 µM; P11940; GST-MLLE / FITC-PAM2 fluorescence polarization; in the data active = inhibition above about 35%, passing the limit was not always enough
# eIF4H FP inh: inhibitors of RNA binding by human eIF4H; eIF4H fluorescence polarization binding assay; inhibition, % at 35 µM; actives 0.94% (n = 290,000); Q15056; AID 2012;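 also: calls also rest on retests at 20 µM and on dose response follow-up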
# CendR NRP1 mod: alters CendR peptide binding to human NRP-1 | O14786 | FAM-RPARPAR peptide binding to NRP-1, fluorescence polarization | inhibition, % at 25 µM | actives 0.85% (n = 360,000) | AID 602438;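 active = inhibition or corrected inhibition above about 18%, plus a signal ratio from 0.5 to 1.5, limit read from the data, passing the limit was not always enough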
# PABP FP inh: blocks human PABP binding to poly(A) RNA | P11940 | fluorescence polarization | inhibition, % at 35 µM | actives 1% (n = 290,000) | AID 2014;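 also: calls also rest on retests at 20 µM and on dose response follow-up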
# Hits are given with their value; n = inactive; u = inconclusive; x = no result shown; + = active, no number. Most compounds without a hit are left out; they make up all but 2.1% or so of the library. Unless noted, no rule for the calls is given here.
SMILES,PABP1 MLLE inh,eIF4H FP inh,CendR NRP1 mod,PABP FP inh
CCN(CC)C(=O)c1ccc2c(c1)C1C=CCC1C(C(=O)O)N2 (stereo unspecified),n,85,45,65
C=CCN1Cc2ccccc2-n2nncc2C1,n,x,n,x
O=C(CSC1c2ccccc2-c2ccccc21)N/N=C/c1ccccc1O,40,n,n,n
CCCCN1C(=O)/C(=C\c2ccco2)C(=O)N(CCc2ccccc2)C1=O,n,u,n,60
CCOC(=O)[C@]12Cc3cc(Cl)ccc3[C@H]1N(C(C)C)C(=O)c1ccccc12,x,x,n,x
Clc1cccc(N2CCNCC2)c1Cl,n,n,n,n
O=C(O)c1ccc2c(c1)C1C(Cl)C(Sc3ccccc3[N+](=O)[O-])CC1C(c1cccc([N+](=O)[O-])c1)N2 (stereo unspecified),n,n,n,n
O=C1NC(=O)N(Cc2ccc(F)cc2)C(=O)/C1=C\C=C\c1ccco1,n,u,n,u
CN(C)C(CNC(=O)Cc1c(Cl)cccc1Cl)c1ccccc1 (stereo unspecified),n,n,26,n
O=P(CN1CCN(c2ccccc2)CC1)(N1CCCCC1)N1CCCCC1,n,n,34,n
Cc1cc(C)c(-n2c(O)c(/C=N/NC(=O)c3ccncc3)c(=O)[nH]c2=O)c(C)c1,n,57,n,39
O=C1NC(=O)N(Cc2ccccc2)C(=O)/C1=C\c1ccco1,n,u,n,n
CCC(=O)[C@@H](C)[C@@H](O)[C@H](C)C[C@@H](C)C1OC(=O)C[C@@]2(O)CC=C(C)C(O2)C(C)=CCCC[C@H](O[C@H]2C[C@@H](OC(N)=O)[C@H](O)[C@@H](C)O2)C=C[C@H](C)C[C@H]1C (stereo partly specified),x,x,n,x
CCCCn1nnnc1C(CCSC)N1CCC2(CC1)C(=O)NCN2c1ccccc1 (stereo unspecified),n,x,n,x
Cc1cccc(C)c1-n1nnnc1C(c1ccnc2ccccc12)N1CCC2(CC1)C(=O)NCN2c1ccccc1 (stereo unspecified),n,x,n,x
CCC(C)N1C(=O)/C(=C/c2ccc3c(c2)CCN3CCCCl)C(=O)NC1=S (stereo unspecified),n,n,n,n
O=C1c2cccc(N3CCNCC3)c2C2CCCCN12 (stereo unspecified),n,x,21,x
NC(Cc1ccccc1)c1nn[nH]n1 (stereo unspecified),n,x,n,x
CN(C)c1ccc(C=C2C(=O)NC(=O)NC2=O)cc1[N+](=O)[O-],n,n,n,n
CC(C)(C)n1cc(C(=O)c2ccccc2)cc1-c1ccccc1,n,n,21,n
CCCCN1C(=O)/C(=C/C=C/c2ccco2)C(=O)NC1=S,n,72,n,14
CCC(C)N=Cc1c(O)n(-c2ccccc2)c(=O)[nH]c1=O (stereo unspecified),46,n,n,n
C[n+]1c(-c2ccccc2)c2cc(N)ccc2c2ccc(N)cc21,n,u,56,u
CNC(=O)C[C@H]1CC[C@@H]2NC[C@H](O)COC[C@H]2O1,x,x,n,x
O=C(Cc1ccccc1)N1CCN(Cc2ccc(Cl)cc2)CC1,n,x,n,x
SMILES,PABP1 MLLE inh,eIF4H FP inh,CendR NRP1 mod,PABP FP inh
O=c1[nH]c(=O)n(-c2cccc3ccccc23)c(O)c1/C=N/N1CCCCC1c1cccnc1 (stereo unspecified),n,89,n,9.1
O=C1NC(=O)N(Cc2ccco2)C(=O)/C1=C/c1cccn1CCOc1ccccc1Cl,n,u,n,+
CC(=O)N(C)CC#CCN1CCC(O)CC1,n,x,37,x
Cn1cccc1/C=C1/C(=O)NC(=O)N(Cc2ccccc2)C1=O,n,u,n,n
O=C(CSC1c2ccccc2-c2ccccc21)N/N=C/c1ccc(C(=O)O)cc1,n,n,n,n
CCN(CC)C(=O)c1ccc2c(c1)C1C(Cl)C(Sc3ccccc3[N+](=O)[O-])CC1C(C(=O)O)N2 (stereo unspecified),n,90,46,95
CCOC(=O)[C@]12Cc3c(cc(OC)c(OC)c3OC)[C@H]1N(CCC(=O)OC)C(=O)c1ccccc12,x,x,n,x
CC(=O)Nc1ccc(CC(=O)N2CCN(Cc3ccccc3)CC2)cc1,n,82,n,60
Cc1ccc(-n2c(O)c(C=Nc3ccccc3N)c(=O)[nH]c2=O)cc1C,n,n,n,n
COc1ccc(C=C2C(=O)NC(=S)NC2=O)cc1,n,x,n,x
CN(C)C(=O)Oc1ccc(C(=O)c2ccccc2)cc1,n,n,n,n
